Measurements as given in PubChem BioAssay (NCI).
About 83,000 compounds went through this panel and 20% of them were active in at least one assay; those are over-represented in the sample as a whole.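 Single-concentration screen, 48 h exposure, 96-well plates. Endpoint: percent growth. Below 10 = active.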 Unmarked numbers belong to inactive results. Activity calls are given as the source filed them.

Experiments:
Experiment in all cases: NCI-60 one-dose screen, 48 h (100 = growth as untreated, 0 = no growth, -100 = all killed)
Conditions in all cases: 10 µM unless noted
[1] = test system: T-47D breast
[2] = test system: BT-549 breast
[3] = test system: MDA-MB-435 melanoma
[4] = test system: SW-620 colon
[5] = test system: MCF7 breast
[6] = test system: HCT-116 colon
[7] = test system: HCC-2998 colon
[8] = test system: KM12 colon

## COc1cccc(CNc2c3ccccc3nc3ccccc23)c1OC
[1]
  growth: 47.5%
[2]
  growth: 59.7%
[3]
  growth: 46.3%
[4]
  growth: 25.4%
[5]
  growth: 10.1%
[6]
  growth: 11.8%
[7]
  growth: 38.3%
[8]
  growth: 52.4%

## COc1ccc(Oc2ccc(/C=C/C(=O)c3ccc(OC)c(OC)c3)cc2)cc1
[1]
  growth: 60.8%
[2]
  growth: 85.3%
[3]
  growth: 90.3%
[4]
  growth: 83.9%
[5]
  growth: 56.3%
[6]
  growth: 69.3%
[7]
  growth: 104%
[8]
  growth: 79%

## O=C(/C=C/c1ccccc1)c1cccc2ccccc12
[1]
  growth: 32.9%
[2]
  growth: 62.5%
[3]
  growth: 16.8%
[4]
  growth: 9.3% (active)
[5]
  growth: 11.6%
[6]
  growth: 32%
[7]
  growth: 48.3%
[8]
  growth: 37.4%

## Cc1cccc(N=Nc2cccc(C)c2)c1
[1]
  growth: 110%
[2]
  growth: 108%
[3]
  growth: 100%
[4]
  growth: 106%
[5]
  growth: 97.5%
[6]
  growth: 111%
[7]
  growth: 112%
[8]
  growth: 110%

## COC(=O)c1c(C)nc(C)c2c1C(=O)C=C(NCc1ccccc1)C2=O
[1]
  growth: 82.2%
[2]
  growth: 90%
[3]
  growth: 103%
[4]
  growth: 106%
[5]
  growth: 76%
[6]
  growth: 76%
[7]
  growth: 96.2%
[8]
  growth: 83%

## O=C1c2cccnc2C(=O)c2c1c(C(=O)OCCc1ccccn1)c1ccccn21
[1]
  growth: -6.8% (active)
[2]
  growth: -35.2% (active)
[3]
  growth: -10.7% (active)
[4]
  growth: 2.3% (active)
[5]
  growth: -56.8% (active)
[6]
  growth: -48.3% (active)
[7]
  growth: -70.3% (active)
[8]
  growth: 4.35% (active)

## O=C1NC(=O)C(c2coc3cc(Br)ccc23)=C1c1c[nH]c2ccccc12
[1]
  growth: 34.7%
[2]
  growth: 67.9%
[3]
  growth: -7.93% (active)
[4]
  growth: 35.4%
[5]
  growth: 30.4%
[6]
  growth: 27.3%
[7]
  growth: 108%
[8]
  growth: 31.7%

## COc1ccc(-c2cc(-c3cc(OC)ccc3OC)nc(SCC(C)=O)c2C#N)cc1
[1]
  growth: 57.9%
[2]
  growth: 61%
[3]
  growth: 36.1%
[4]
  growth: 92.1%
[5]
  growth: 70.6%
[6]
  growth: 74%
[7]
  growth: 84.5%
[8]
  growth: 60.2%

## COc1ccc(-c2nc3c(c(-c4ccc(Cl)cc4)nn3-c3ccccc3)c(-c3ccccc3)c2C#N)cc1
[1]
  growth: 94.3%
[2]
  growth: 106%
[3]
  growth: 105%
[4]
  growth: 104%
[5]
  growth: 96%
[6]
  growth: 101%
[7]
  growth: 115%
[8]
  growth: 98.5%

## CCSc1ccnc(N)n1
[1]
  growth: 104%
[2]
  growth: 117%
[3]
  growth: 112%
[4]
  growth: 106%
[5]
  growth: 104%
[6]
  growth: 106%
[7]
  growth: 116%
[8]
  growth: 108%

## c1ccc(-c2ccc3c(c2)C2(CCNCC2)CN3)cc1
[1]
  growth: 80.3%
[2]
  growth: 99.3%
[3]
  growth: 106%
[4]
  growth: 93.6%
[5]
  growth: 80.2%
[6]
  growth: 87.1%
[7]
  growth: 103%
[8]
  growth: 87.7%

## O=C(NCCN1CCOCC1)OCc1ccc2c(Cl)cc(Cl)c(O)c2n1
[1]
  growth: 74.8%
[2]
  growth: 83%
[3]
  growth: 65.8%
[4]
  growth: 87.6%
[5]
  growth: 51%
[6]
  growth: 39.1%
[7]
  growth: 83.5%
[8]
  growth: 53.2%

## CN(C)Cc1cc(C(C)(C)C)cc(Br)c1O
[1]
  growth: 99.6%
[2]
  growth: 114%
[3]
  growth: 101%
[4]
  growth: 87.7%
[5]
  growth: 87.9%
[6]
  growth: 103%
[7]
  growth: 109%
[8]
  growth: 109%

## COC(=O)[C@@]12CC=C(C)[C@]3(C[C@H](c4ccoc4)OC3=O)[C@H]1C=C[C@@H](O)[C@@]2(O)C(=O)OC
[1]
  growth: 110%
[2]
  growth: 110%
[3]
  growth: 102%
[4]
  growth: 113%
[5]
  growth: 101%
[6]
  growth: 97.7%
[7]
  growth: 101%
[8]
  growth: 103%

## CC1=C2CC/C(C)=C/CC[C@]3(C)O[C@H]3CC/C(C)=C/[C@H]2OC1
[1]
  growth: 86%
[2]
  growth: 106%
[3]
  growth: 98.7%
[4]
  growth: 107%
[5]
  growth: 105%
[6]
  growth: 101%
[7]
  growth: 99.6%
[8]
  growth: 120%

## c1cc(OCCN2CCCCC2)ccc1CNc1ccc2nc(CCC3CCCCC3)[nH]c2c1
[1]
  growth: -29.6% (active)
[2]
  growth: 73.6%
[3]
  growth: -54.2% (active)
[4]
  growth: 2.97% (active)
[5]
  growth: -3.08% (active)
[6]
  growth: 12.9%
[7]
  growth: -13.5% (active)
[8]
  growth: 43%

## CN1CCOCCN(C)Cc2ccc3ccc(cc3c2)CN(C)CCOCCN(C)Cc2ccc3ccc(cc3c2)C1
[1]
  growth: 119%
[2]
  growth: 93.6%
[3]
  growth: 82.9%
[4]
  growth: 22.4%
[5]
  growth: 77.5%
[6]
  growth: 28.3%
[7]
  growth: 100%
[8]
  growth: 73.7%

## C[N+]1=C(/C=C/c2ccccc2Cl)C(C)(C)c2ccccc21
[1]
  growth: 86.4%
[2]
  growth: 109%
[3]
  growth: 100%
[4]
  growth: 92.4%
[5]
  growth: 94.7%
[6]
  growth: 90.8%
[7]
  growth: 103%
[8]
  growth: 96.6%

## CC(C)(Sc1cc(C(C)(C)C)c(O)c(C(C)(C)C)c1)Sc1cc(C(C)(C)C)c(OC(=O)CCC(=O)O)c(C(C)(C)C)c1
[1]
  growth: 31.4%
[2]
  growth: 54.8%
[3]
  growth: 47.2%
[4]
  growth: 44.9%
[5]
  growth: 35.8%
[6]
  growth: 28.3%
[7]
  growth: 42.9%
[8]
  growth: 33.3%

## Cc1[nH]n(-c2cccc(Cl)c2)c(=O)c1/C=C1\C=c2ccccc2=CC1=O
[1]
  growth: -7.69% (active)
[2]
  growth: 90.2%
[3]
  growth: 20.7%
[4]
  growth: 31%
[5]
  growth: 8.67% (active)
[6]
  growth: 8.69% (active)
[7]
  growth: -22.2% (active)
[8]
  growth: 21.2%

## c1ccc(Nc2nc3c(s2)CCc2c[nH]cc2-3)nc1
[1]
  growth: 11%
[2]
  growth: 95.4%
[3]
  growth: 110%
[4]
  growth: 102%
[5]
  growth: 65.1%
[6]
  growth: 72.2%
[7]
  growth: 103%
[8]
  growth: 92.3%

## COc1cc2c(cc1-c1c(C)noc1C)ncc1nc(CN3CCOCC3)n([C@H](C)COC(F)F)c12
[1]
  growth: 13%
[2]
  growth: 55.5%
[3]
  growth: 35.8%
[4]
  growth: 62.9%
[5]
  growth: 13.2%
[6]
  growth: 41.3%
[7]
  growth: 32%
[8]
  growth: 34.9%

## C#COc1cccc(Nc2ncnc3cc(NC(=O)[C@H](C)Cl)ccc23)c1
[1]
  growth: 6.76% [6.25 µM] (active)
[2]
  growth: 9.94% [6.25 µM] (active)
[3]
  growth: -25.1% [6.25 µM] (active)
[4]
  growth: 14.5% [6.25 µM]
[5]
  growth: 11.3% [6.25 µM]
[6]
  growth: 7.41% [6.25 µM] (active)
[7]
  growth: 5.81% [6.25 µM] (active)
[8]
  growth: 17.8% [6.25 µM]

## COc1ccc2c(c1)CC[C@@H]1[C@@H]2CC[C@]2(C)C3C(=CC(COC(C)=O)C4C(=O)N(c5ccc(Cl)cc5)C(=O)C43)C[C@@H]12 (some centres not stated)
[1]
  growth: 105%
[2]
  growth: 116%
[3]
  growth: 111%
[4]
  growth: 104%
[5]
  growth: 108%
[6]
  growth: 85.2%
[7]
  growth: 92.9%
[8]
  growth: 102%

## COc1cc2c3c(c4c5ccccc5[nH]c4c2c(OC)c1OC)C(=O)N(CCN1CCCCC1)C3=O
[1]
  growth: 59.5%
[2]
  growth: 96.6%
[4]
  growth: -66.4% (active)
[5]
  growth: -56.3% (active)
[6]
  growth: -85.6% (active)
[7]
  growth: 22.3%
[8]
  growth: -20% (active)

## CC1(C)CC[C@]2(CO)CC[C@]3(C)[C@](O)([C@H](O)C[C@@H]4[C@@]5(C)CCCNC(C)(C)[C@@H]5CC[C@]43C)[C@@H]2C1
[1]
  growth: 84.3%
[2]
  growth: 98.8%
[4]
  growth: 99.6%
[5]
  growth: 91.7%
[6]
  growth: 71.3%
[7]
  growth: 58.4%

## COc1ccc(C/C(C)=C(\c2ccc(O)cc2)c2ccc(OCCN3CCCCC3)cc2)cc1
[1]
  growth: 53.8%
[2]
  growth: 88.3%
[4]
  growth: 91.6%
[5]
  growth: 35.2%
[6]
  growth: 46.5%
[7]
  growth: 80.8%
[8]
  growth: 91.1%
